Reference: the supplement of paper PMC3334620
The full ranking holds about 33,000 sequences; the median of “E-score (-0.5 to 0.5)” is about -0.035, and the highest 2% start at about 0.35. The list comes from a sample in which the highest values are over-represented; it also holds similar and randomly drawn sequences.

Molecular target: T1, Pdr3 (UniProt P33200)
T1 sequence: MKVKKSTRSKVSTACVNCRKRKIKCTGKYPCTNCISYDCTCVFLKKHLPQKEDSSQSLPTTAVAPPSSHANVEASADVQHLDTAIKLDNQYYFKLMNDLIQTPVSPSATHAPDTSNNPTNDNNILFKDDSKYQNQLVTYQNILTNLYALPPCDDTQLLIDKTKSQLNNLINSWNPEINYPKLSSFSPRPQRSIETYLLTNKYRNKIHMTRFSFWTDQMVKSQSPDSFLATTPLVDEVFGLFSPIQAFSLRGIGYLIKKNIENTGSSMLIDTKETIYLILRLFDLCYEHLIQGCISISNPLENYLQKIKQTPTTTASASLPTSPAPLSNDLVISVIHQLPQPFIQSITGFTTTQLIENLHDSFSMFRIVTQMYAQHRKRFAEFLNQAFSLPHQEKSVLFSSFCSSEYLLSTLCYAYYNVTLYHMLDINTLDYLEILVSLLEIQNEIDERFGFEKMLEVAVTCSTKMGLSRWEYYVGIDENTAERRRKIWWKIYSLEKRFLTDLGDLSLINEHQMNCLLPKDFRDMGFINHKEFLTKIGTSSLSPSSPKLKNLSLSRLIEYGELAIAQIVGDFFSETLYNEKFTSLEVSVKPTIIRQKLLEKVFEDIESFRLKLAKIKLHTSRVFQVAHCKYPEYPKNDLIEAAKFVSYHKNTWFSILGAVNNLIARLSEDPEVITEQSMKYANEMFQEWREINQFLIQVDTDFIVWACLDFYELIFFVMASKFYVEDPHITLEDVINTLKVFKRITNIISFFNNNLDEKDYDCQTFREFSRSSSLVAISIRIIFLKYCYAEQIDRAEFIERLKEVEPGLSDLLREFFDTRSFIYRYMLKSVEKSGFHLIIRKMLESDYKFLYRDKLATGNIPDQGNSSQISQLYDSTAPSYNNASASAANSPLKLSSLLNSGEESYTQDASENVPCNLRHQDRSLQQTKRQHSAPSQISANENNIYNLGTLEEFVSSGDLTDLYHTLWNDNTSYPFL
Assay: PBM E-score (8-mer binding enrichment) (E-score (-0.5 to 0.5)); higher = stronger / more preferred TF binding
Details: protein concentration: 200 nM; construct: GST-full length
Procedure, shortened: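 Yeast transcription factors carrying a GST tag, as full-length proteins or DNA-binding domains, were produced by PURExpress in vitro transcription/translation. About 100-200 nM protein was applied to universal all-10-mer Agilent arrays, double-stranded by primer extension on fresh or once-stripped slides. Bound protein was detected with fluorescent anti-GST, and scans were normalised with masliner. The Universal PBM Analysis Suite gave each ungapped eight-base word, pooled with its reverse complement, an E-score, a modified Wilcoxon-Mann-Whitney statistic.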

Sequence | PBM E-score
AGCGGCAC | 0.118
CATCCGAA | 0.282
GGAACCGA | 0.406
ATTTCCAC | 0.131
CTCCGAGA | 0.274
CTCCATAA | -0.273
AGTTTCCC | 0.0499
CTCGGATC | 0.386
AAACTCTT | -0.264
CCGCCGTC | 0.168
AGGATTCC | 0.223
CCGGAGGC | 0.292
CTCCGTTC | 0.367
AGAGCAAC | -0.197
CCCGCCCA | 0.231
TAAACGGA | 0.366
ACGGACCC | 0.344
GTCAAAGA | -0.212
AAGGTTGC | -0.0716
AGAACTCC | 0.0347
ACAAGGTG | -0.125
ATAGCCCG | 0.0917
ACAATTTG | -0.117

Sequence | PBM E-score
CATTGCAC | -0.0987
AAAACTCT | -0.109
CGCACAAA | 0.0204
ATTATCCG | 0.388
GTTCCTCA | 0.0277
CGGACTCA | 0.31
ACAACCGC | 0.202
CTTTCTAC | -0.16
ACGCGGAC | 0.229
CTACCGGA | 0.335
CGTCCGGA | 0.433
CGCGGTGC | 0.172
AAAGGCAA | -0.0369
CGCGTCCG | 0.272
CGCGAGCG | 0.106
ATCAGTCA | 0.0413
CGGAAGTC | 0.421
GCACGGAA | 0.451
TCGGAAAA | 0.4
CGCCGGGA | 0.382
AGAACGGA | 0.316
CCTCGGCA | 0.238
AATAGCGC | 0.0976

Sequence | PBM E-score
CATTCCGG | 0.451
ACTGGGAC | -0.0292
GGCGGAGA | 0.288
CCGGACCC | 0.379
ATCTCGGA | 0.376
CGAAAAAG | 0.159
GGATTCCC | 0.231
GAAGGGCC | 0.00364
AGATTGTC | 0.0868
AACGCGGG | 0.332
ACTCCAGT | -0.118
ACGCCGCC | 0.0831
ATTCCACA | 0.204
ACTTTCAG | -0.184
AGCCGCGC | 0.236
AGCCAGCT | -0.164
ACATTCCG | 0.439
CGATAGCG | 0.0636
TGCGGACA | 0.237
AAGACAAA | -0.103
ATCCCGAG | 0.395
AGACGGAG | 0.216
TGACGCAA | -0.165

Sequence | PBM E-score
CACTGGTC | -0.078
AGACGGGC | 0.0159
ACCGCGCT | 0.139
CGCCGGCC | 0.32
GGATCCGA | 0.399
GAATCAGC | -0.124
ACTTCCAA | -0.127
CCTAGTCG | -0.23
ACATCCAC | -0.04
CTAGTCTC | -0.269
GACTCACC | -0.126
CCAACTGC | 0.0661
CCGTCCCC | 0.166
CAGACGAA | 0.199
ATTATCCA | 0.0658
GCAACGGC | 0.152
GCCCGGGC | 0.427
CGGGTTCA | 0.304
ACCTCGGA | 0.357
AGCGAGCA | -0.189
CGCGCGCG | 0.372
GGGGGAAA | 0.138
TCCGGGCA | 0.346

Sequence | PBM E-score
TCGGACGA | 0.233
ACCTTCCC | 0.0674
TAATGCAA | -0.241
TATTCGCA | -0.0986
AGGCATTA | -0.12
GGGTTTGA | -0.0398
ATATAAGG | 0.167
GTGGAAGA | -0.0507
CCAAGAGG | -0.122
AGGACCCG | 0.17
ATGGATCA | -0.0186
CCCGCCGC | 0.27
ATTCCGCC | 0.417
ACTCTGCA | -0.125
ACTTGCAG | -0.177
CTCCGTTA | 0.216
CACCCGTC | 0.215
CCGGACTA | 0.333
GCCGGGCA | 0.282
ATATACCC | 0.102
